Measurements from PubChem BioAssay AID1986 (Sanford-Burnham Center for Chemical Genomics, 2009).
Out of some 290,000 compounds screened, about 890 (0.31%) were called active. No stated cut-off is given here; in the data, active means inhibition mostly above about 52% (no sharp cut-off); inactive means mostly below about 76%. The entries come from a sample that favours actives as a whole.

Experiment: inhibitors of HIV fusion peptide binding, primary screen, biochemical, uHTS, fluorescence dequenching (AID 1986)
Conditions: cell-free peptide binding, 30 min, stronger effect = higher value
[1] = measured here: repeat confirmation average inhibition, at 18.6 µM

Row | Compound | inhibition (at 20 µM) | inhibition [1] [%]
1 | Cc1cnc(CN(C)C(=O)c2ccc3oc(Cc4ccc(Cl)cc4)nc3c2)[nH]1 | 0.2% (inactive) | 
2 | COC(=O)Cn1ncc(N2C3CC(CC(C)(C)C3)C2C)c(Cl)c1=O (stereo not drawn) | 1.1% (inactive) | 
3 | COC1OC(COC(=O)c2ccccc2)C(OC(=O)c2ccccc2)C1OC(=O)c1ccccc1 (stereo not drawn) | -0.6% (inactive) | 
4 | C=Cn1cc[n+](CC(=O)c2ccc(OC)cc2)c1 | -0.9% (inactive) | 
5 | Cc1ccsc1/C=C/C1=Cc2c(sc(NC(=O)CSc3n[nH]c(N)n3)c2C#N)C(C)(C)C1 | 2.6% (inactive) | 
6 | N#Cc1cccn1-c1nccs1 | -0.8% (inactive) | 
7 | O=C1c2cccc3c(N4CCCCC4)ccc(c23)C(=O)N1c1ccc(O)cc1 | 146% (inactive) | 
8 | c1cc(CNc2ccc3c(c2)OCO3)ccn1 | 4.7% (inactive) | 
9 | O=C1S/C(=C/c2ccccc2)C(=O)N1CC(O)Cn1c2ccccc2c2ccccc21 (stereo not drawn) | -0.1% (inactive) | 
10 | NC(=O)C[n+]1cccc2ccccc21 | 1.3% (inactive) | 
11 | Cc1cccc(Cn2c(=O)c3c(nc4n3CCN4Cc3ccco3)n(C)c2=O)c1 | -3% (inactive) | 
12 | CC1=CSC2=NC(=O)/C(=C\c3cccn3-c3ccc([N+](=O)[O-])cc3)C(=N)N12 | 0.3% (inactive) | 
13 | Cc1ccc(NC(=O)c2ccc(NCCc3ccccc3)c([N+](=O)[O-])c2)cc1F | 2.5% (inactive) | 
14 | O=C(O)c1cccc(S(=O)(=O)N2CCOCC2)c1 | -1% (inactive) | 
15 | CCCCCCCNC(=O)C1(CC2CC(c3ccc(Cl)cc3)=NO2)CCN(C(=O)OC(C)(C)C)CC1 (stereo not drawn) | 0.6% (inactive) | 
16 | Cc1cccc(C2=N/C(=C\c3cccs3)C(=O)O2)c1 | 4.7% (inactive) | 
17 | Oc1ccc(N=C/C=C/c2ccc(Br)cc2)cc1-c1nc2ccccc2s1 | 64.1% (active) | 
18 | CC(=O)Nc1ccc(C(=O)N/N=C/C2CC3C=CC2C3)cc1 (stereo not drawn) | -0.7% (inactive) | 
19 | Cc1ccn2c(Nc3ccc4c(c3)OCO4)c(-c3ccccn3)nc2c1 | 114% (active) | 
20 | O=C(CCN1C(=O)/C(=C/c2ccco2)SC1=S)Nc1ccc(O)cc1C(=O)O | 52.5% (inactive) | 30.6

Row | Compound | inhibition (at 20 µM) | inhibition [1] [%]
21 | Cc1cc(Cc2ccc(N)c(C)c2)ccc1N | -1.4% (inactive) | 
22 | COc1ccc(-c2nc(NC(=O)C3CC(=O)N(c4ccc5c(c4)OCCO5)C3)sc2C)cc1 (stereo not drawn) | 2.7% (inactive) | 
23 | O=C(O)c1ccc(-n2cccc2/C=C2/SC(=O)N(CC(=O)N3CCCC3)C2=O)cc1 | 33.4% (inactive) | 
24 | CS(=O)(=O)Oc1ccc2c(c1)O/C(=C\C=C\c1ccccc1)C2=O | 3.8% (inactive) | 
25 | Nc1ccc2c(c1)C/C(=C/c1ccco1)C2=O | 73.6% (active) | 
26 | S=C(NCCc1ccccc1)NC1CC2CCC(C1)N2Cc1ccccc1 (stereo not drawn) | -0.5% (inactive) | 
27 | CC1=C(C(=O)Nc2ccccn2)C(c2ccccc2)n2ncnc2N1 (stereo not drawn) | -2.7% (inactive) | 
28 | Nc1ccc2c3c(cccc13)C(=O)N(c1ccccc1)C2=O | 142% (inactive) | 
29 | COc1cc(/C=C2/C(=N)N3C(=NC2=O)SN=C3S(C)(=O)=O)ccc1OS(=O)(=O)c1ccc(C)cc1 | 72.4% (active) | 
30 | Cc1ccc(Cl)cc1N1CCN(S(=O)(=O)c2ccc3c(c2)NC(=O)C(C)C(=O)N3)CC1 (stereo not drawn) | 1.3% (inactive) | 
31 | N#CC1CC(c2ccccc2)=NN1c1ccccc1[N+](=O)[O-] (stereo not drawn) | -3.1% (inactive) | 
32 | Brc1ccc(/C=C/C=N/Nc2nc3ccccc3s2)cc1 | -4.3% (inactive) | 
33 | CCN(CC)S(=O)(=O)c1ccc2c(c1)nc(SCC(N)=O)n2-c1ccc(OC)cc1 | -1.3% (inactive) | 
34 | O=C(Nc1ccccc1)OC1C2CCC1C(N1CCCCC1)CC2 (stereo not drawn) | 1.6% (inactive) | 
35 | O=C(Nc1ccc(Cl)cc1)Nc1ccc2c(c1)OCO2 | -0.2% (inactive) | 
36 | CCOc1ccc(NC(=O)CN2CCN(C3c4ccccc4-c4ccccc43)CC2)cc1 | 0.9% (inactive) | 
37 | O=C1NC(=Nc2ccccc2Cl)S/C1=C\c1cc([N+](=O)[O-])ccc1O | 89.1% (active) | 124
38 | O=C(NCc1cccs1)C1CC(=O)N(c2ccccc2)C1 (stereo not drawn) | -2.2% (inactive) | 
39 | COC(=O)C(=Cc1ccc(-c2ccsc2C(=O)OC)o1)C(=O)OC | -1% (inactive) | 
40 | O=C(OCc1c(Cl)cccc1Cl)c1cccnc1 | -1.3% (inactive) | 

Row | Compound | inhibition (at 20 µM) | inhibition [1] [%]
41 | OCC[n+]1ccc(/C=C/c2c[nH]c3ccccc23)cc1 | 53% (active) | 
42 | Cc1ccc(NC(=S)NCCN(C2CCCCC2)C2CCCC2)cc1C | 0.4% (inactive) | 
43 | CCOC(=O)c1nc(S(C)(=O)=O)ncc1N1CCOCC1 | -2.9% (inactive) | 
44 | COc1cc([N+](=O)[O-])ccc1N1C(=O)CC(Sc2nccc(C)n2)C1=O (stereo not drawn) | -1% (inactive) | 
45 | CC(C)(C)c1ccc(NC(=S)NCCc2ccccn2)cc1 | -0.5% (inactive) | 
46 | O=c1cc(O)c2sc(Nc3ccc(F)c(Cl)c3)nc2[nH]1 | 51.4% (active) | 
47 | S=c1[nH]nc(-c2ccccc2)n1/N=C/C=C/c1ccco1 | 51.2% (inactive) | -0.2
48 | CCNC(=S)NS(=O)(=O)c1ccc(C)cc1 | -1.7% (inactive) | 
49 | O=C1C(=Cc2ccco2)C(=O)c2ccccc21 | 33.3% (inactive) | 
50 | COc1cc(CNc2ccc(S(N)(=O)=O)cc2)ccc1OCC(=O)NC1CCCCC1 | -1% (inactive) | 
51 | Cc1nc2c(C(=O)NCCc3ccccc3)c[nH]n2c(=O)c1Cl | 5.3% (inactive) | 
52 | COc1ccc([C@@H]2[C@H]3CN(C(C)=O)CC=C3C(C#N)=C(N)C2(C#N)C#N)c2ccccc12 | -3.1% (inactive) | 
53 | O=C(CN1C(=O)/C(=C/c2ccco2)SC1=S)Nc1ccc(O)c(C(=O)O)c1 | 58.3% (active) | 
54 | N=c1c(S(=O)(=O)c2ccc(Cl)cc2)cc2c(=O)n3ccccc3nc2n1CCc1ccccc1 | 84.1% (active) | 74.9
55 | Cc1cc(NC(=S)N(Cc2ccc(Br)cc2)Cc2ccc(C(=O)O)cc2)ccc1Cl | 59.2% (active) | 
56 | COc1ccc(/C=C/C(=O)NC(=S)Nc2ccccc2)cc1OC | 1.5% (inactive) | 
57 | Cn1c(N=Nc2ccc(N3CCOCC3)cc2)[n+](C)c2ccccc21 | -4.1% (inactive) | 
58 | COc1ccc2nc(N3CCCCC3)c(/C=C3\SC(=S)NC3=O)cc2c1 | 53.6% (active) | 
59 | Cc1cccc(NC(=O)CN2C(=O)N/C(=C\c3ccc(-c4cccc(C(=O)O)c4)o3)C2=O)c1 | 40.3% (inactive) | 
